These results are taken from PubChem BioAssay (NCI).

This is part of a sample that, as a whole, favours compounds with a hit. Of some 83,000 tested, about 20% had one in any assay.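 The endpoint reported here, percent growth, reads 100 for growth as untreated, 0 for no net growth and -100 for all cells dead.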 A number with no mark means an inactive call. Activity calls are given as the source filed them. Rule for the calls: active = growth percent below 10; inactive = the rest.

Some test systems named below: NCI-H23 lung; NCI-H226 lung; NCI-H322M lung; HOP-62 NSCLC; NCI-H460 lung; HOP-92 NSCLC; NCI-H522 lung; A549/ATCC NSCLC; 786-0 renal; COLO 205 colon; DU-145 prostate; K-562 leukemia; MALME-3M melanoma; MDA-MB-231 breast; RXF 393 renal; SF-268 CNS; SF-295 CNS; SF-539 CNS; UACC-257 melanoma; M14 melanoma.
Common to all, as to assay: NCI-60 one-dose screen, 48 h (100 = growth as untreated, 0 = no growth, -100 = all killed)
What all share (conditions): 10 µM unless noted

`O=C(Nc1ccncc1)C(=O)c1cn(S(=O)(=O)c2ccc(Cl)cc2)c2ccccc12`: the growth with NCI-H23 lung was 30.7%; in the experiment with NCI-H226 lung it was 78.3%; in the experiment on NCI-H322M lung, 80.6%; in the experiment on HOP-62 NSCLC, 31.4%; in the experiment on NCI-H460 lung, 71.9%; in the experiment on HOP-92 NSCLC it was 32.8%. In addition, the growth was -2.79% (active) in the experiment with NCI-H522 lung; 73.9% with A549/ATCC NSCLC; 34.9% in the experiment with 786-0 renal; 106% with COLO 205 colon; 27.7% in the experiment with DU-145 prostate; 22.2% in the experiment on K-562 leukemia. Moreover, the growth in the experiment with MALME-3M melanoma was 31.7%; in the experiment on MDA-MB-231 breast, 45.7%; in the experiment on RXF 393 renal, 25%; with SF-268 CNS, 41.8%; with SF-295 CNS, 13.1%; in the experiment on SF-539 CNS, 9.27% (active). In addition, the growth with UACC-257 melanoma was 75.9%; in the experiment on M14 melanoma, 17.7%.

Turning to `COc1ccc(S(=O)(=O)NCCCNc2nccc(-n3ccc4cccnc43)n2)cc1`, the growth is 102% in the experiment on NCI-H23 lung; 89.9% in the experiment on NCI-H226 lung; 87.7% with NCI-H322M lung; 109% in the experiment on HOP-62 NSCLC; 98.7% with NCI-H460 lung; 81.4% in the experiment on HOP-92 NSCLC. Besides, the growth in the experiment with NCI-H522 lung is 84.3%; in the experiment on A549/ATCC NSCLC, 83%; in the experiment on 786-0 renal it was 97.6%; in the experiment on COLO 205 colon, 113%; in the experiment on DU-145 prostate, 91.7%; in the experiment with K-562 leukemia it was 77.7%. The growth is 121% with MALME-3M melanoma; 91.1% in the experiment with MDA-MB-231 breast; 95.5% in the experiment with RXF 393 renal; 89.6% with SF-268 CNS; 94.7% in the experiment on SF-295 CNS; 100% with SF-539 CNS. Also, the growth in the experiment with UACC-257 melanoma is 111%; with M14 melanoma it was -14.4% (active).

In the case of `COc1cc(C2C3=C(COC3=O)Nc3cc4c(cc32)OCO4)cc2c1OCO2` (stereo not given), the growth in the experiment on NCI-H23 lung is 40.3%; with NCI-H226 lung, 19.2%; in the experiment with NCI-H322M lung it was 48.5%; with HOP-62 NSCLC it was 36%; in the experiment on NCI-H460 lung, 2.94% (active); with HOP-92 NSCLC, 40.6%. Further, the growth in the experiment on NCI-H522 lung was 5.26% (active); with A549/ATCC NSCLC, 11.9%; in the experiment on 786-0 renal, 19.9%; in the experiment with COLO 205 colon, -51.5% (active); in the experiment with DU-145 prostate it was -19.5% (active); with K-562 leukemia, 7.92% (active). The growth was 53.8% in the experiment with MALME-3M melanoma; 11.1% with MDA-MB-231 breast; 18.5% in the experiment with RXF 393 renal; 20.1% with SF-268 CNS; 5.02% (active) with SF-295 CNS; -0.0643% (active) in the experiment on SF-539 CNS. The growth in the experiment with UACC-257 melanoma is 65.1%; with M14 melanoma it was 5.48% (active).

For the compound `Cc1ccc(S(=O)(=O)/C(=C\c2ccc(Cl)cc2)C(=O)c2ccccc2)cc1`, the growth with NCI-H23 lung was 102%; in the experiment on NCI-H226 lung it was 97.9%; in the experiment on NCI-H322M lung it was 101%; in the experiment with HOP-62 NSCLC, 104%; in the experiment with NCI-H460 lung it was 106%; in the experiment with HOP-92 NSCLC, 94.6%. The growth was 96.3% with NCI-H522 lung; 106% with A549/ATCC NSCLC; 103% in the experiment with 786-0 renal; 102% in the experiment with COLO 205 colon; 113% in the experiment with DU-145 prostate; 96.1% in the experiment on K-562 leukemia. The growth with MALME-3M melanoma is 107%; in the experiment with MDA-MB-231 breast it was 103%; with RXF 393 renal, 104%; with SF-268 CNS, 103%; in the experiment on SF-295 CNS it was 93.1%; with SF-539 CNS, 122%. For the same compound, the growth with UACC-257 melanoma is 114%; in the experiment on M14 melanoma it was 102%.

For `COc1ccc(/C=C2\Oc3cc(OCCCN4CCCC4)ccc3C2=O)cc1`, the growth was 87.2% in the experiment with NCI-H23 lung; 93% with NCI-H226 lung; 93.1% with NCI-H322M lung; 89.7% with HOP-62 NSCLC; 68.5% with NCI-H460 lung; 82.2% in the experiment with HOP-92 NSCLC. Further, the growth was 85.7% in the experiment on NCI-H522 lung; 90.6% in the experiment with A549/ATCC NSCLC; 93% in the experiment on 786-0 renal; 93.5% in the experiment on COLO 205 colon; 95.4% with DU-145 prostate; -25% (active) in the experiment on K-562 leukemia. Besides, the growth is 108% with MALME-3M melanoma; 93.8% with MDA-MB-231 breast; 78.9% in the experiment with RXF 393 renal; 88.9% in the experiment on SF-268 CNS; 98.7% with SF-295 CNS; 79.7% in the experiment with SF-539 CNS. Further, the growth in the experiment with UACC-257 melanoma was 101%; in the experiment on M14 melanoma, 84.4%.

Turning to `CCN(CC)CCC(CNc1ccnc2cc(Cl)ccc12)c1ccc(Cl)cc1` (stereo not given), the growth in the experiment with NCI-H23 lung was 48.6%; with NCI-H226 lung it was 14.4%; with NCI-H322M lung, 34.6%; in the experiment with HOP-62 NSCLC, 6.58% (active); in the experiment with NCI-H460 lung it was -12.4% (active); in the experiment with HOP-92 NSCLC, -39.9% (active). The growth with NCI-H522 lung was -59.1% (active); with A549/ATCC NSCLC, 12.3%; in the experiment with 786-0 renal, -59.1% (active); with COLO 205 colon, -97.7% (active); with DU-145 prostate, 67.7%; with K-562 leukemia, -53.9% (active). In addition, the growth in the experiment with MALME-3M melanoma was -83.1% (active); in the experiment on MDA-MB-231 breast, -32.1% (active); with RXF 393 renal it was -90.4% (active); in the experiment on SF-268 CNS, -8.09% (active); in the experiment on SF-295 CNS, -75.4% (active); in the experiment on SF-539 CNS, -78.2% (active). Also, the growth in the experiment with UACC-257 melanoma is -79.4% (active); in the experiment on M14 melanoma, -80.2% (active).

On to `COc1cc2c(cc1O)CCN1C[C@@H](CC(C)C)[C@@H](O)C[C@@H]21`, for which the growth in the experiment with NCI-H23 lung was 99.9%; in the experiment with NCI-H226 lung it was 96.6%; with NCI-H322M lung, 105%; in the experiment with HOP-62 NSCLC, 93.5%; in the experiment with NCI-H460 lung, 116%; in the experiment on HOP-92 NSCLC, 63.8%. The growth with NCI-H522 lung was 93.6%; with A549/ATCC NSCLC, 107%; in the experiment on 786-0 renal, 92%; with COLO 205 colon, 127%; with DU-145 prostate, 111%; with K-562 leukemia, 96%. Moreover, the growth was 100% with MALME-3M melanoma; 103% in the experiment on MDA-MB-231 breast; 107% in the experiment on RXF 393 renal; 107% with SF-268 CNS; 97.4% in the experiment with SF-295 CNS; 96.7% in the experiment with SF-539 CNS. Besides, the results for the growth in the experiment with UACC-257 melanoma and in the experiment with M14 melanoma were 99.5% and 100%, respectively.

As to `CC1(c2ccc(Cl)cc2)OC(=O)CC(=O)O1`, the growth in the experiment with NCI-H23 lung is 95.9%; with NCI-H226 lung, 104%; in the experiment on NCI-H322M lung, 109%; in the experiment with HOP-62 NSCLC it was 102%; in the experiment on NCI-H460 lung, 110%; in the experiment with HOP-92 NSCLC it was 103%. The growth was 90.1% in the experiment on NCI-H522 lung; 99.1% with A549/ATCC NSCLC; 111% in the experiment on 786-0 renal; 109% with COLO 205 colon; 108% in the experiment on DU-145 prostate; 113% in the experiment on K-562 leukemia. The growth is 89% in the experiment with MALME-3M melanoma; 98.2% in the experiment on MDA-MB-231 breast; 113% in the experiment on RXF 393 renal; 100% in the experiment with SF-268 CNS; 120% in the experiment on SF-295 CNS; 102% in the experiment with SF-539 CNS. Also, the growth with UACC-257 melanoma was 109%; in the experiment with M14 melanoma, 101%.
